Measurements as given in PubChem BioAssay AID1159580 (chemical genetic matrix, 2015).
Hit rate of the full screen: of about 5,500 compounds, about 2,000 (36%) were called active. About 18% were inconclusive and are not listed. Cut-off read from the data, not from the text of the source: active = normalized growth mostly below about 0.91 (no sharp cut-off); inconclusive = no clear call, values can overlap the other calls; inactive = mostly above about 0.92. This is one part of the list.

Assay: chemical genetic growth profiling, strain panel (AID 1159580);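 note: tested at 20 µM; growth read once vehicle control cultures reached saturation at 30 °C; 1 = growth at the plate median or of vehicle wells; lower values mean less growth of the strain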
Details: S. cerevisiae deletion strains, growth OD

Measured: normalized growth

CC(C)C(C)/C=C/C(C)C1CCC2C3=CC=C4CC(O)CCC4(C)C3CCC21C (stereo unspecified)
active: locus YLR262C, strain YPT6 (second series), active compounds read low 0.727 | locus YLR330W, strain CHS5, active compounds read low 0.844 | locus YLR418C, strain cdc73, active compounds read low 0.666 | locus YNL071W, strain lat1, active compounds read low 0.773 | locus YNL307C, strain MCK1, active compounds read low 0.774 | locus YOR270C, strain vph1, active compounds read low 0.681 | locus YPR163C, strain tif3, active compounds read low 0.828
inactive: locus YJL187C, strain SWE1, active compounds read low 0.989 | locus YJR043C, strain POL32, active compounds read low 1.03 | locus YJR066W, strain TOR1, active compounds read low 0.921 | locus YJR075W, strain HOC1, active compounds read low 0.978 | locus YKL009W, strain mrt4, active compounds read low 0.926 | locus YKL068W, active compounds read low 1.01 | locus YKL085W, strain MDH1 (second series), active compounds read low 1 | locus YKL085W, strain MDH1, active compounds read low 1 | locus YKL160W, strain elf1, active compounds read low 0.989 | locus YKR001C, strain vps1, active compounds read low 0.9 | locus YKR026C, strain gcn3, active compounds read low 0.99 | locus YKR091W, strain srl3, active compounds read low 0.998 | locus YLL001W, strain dnm1, active compounds read low 0.96 | locus YLL026W, active compounds read low 0.984 | locus YLL041C, strain sdh2, active compounds read low 1.01 | locus YLR027C, strain aat2, active compounds read low 0.972 | locus YLR039C, strain RIC1, active compounds read low 0.806 | locus YLR058C, strain SHM2, active compounds read low 0.946 | locus YLR102C, strain apc9, active compounds read low 1.02 | locus YLR113W, strain HOG1, active compounds read low 1 | locus YLR221C, strain rsa3, active compounds read low 0.938 | locus YLR258W, strain gsy2, active compounds read low 0.959 | locus YLR262C, strain YPT6, active compounds read low 0.801 | locus YLR268W, strain sec22, active compounds read low 0.968 | locus YLR320W, strain mms22, active compounds read low 0.929 | locus YLR342W, strain FKS1, active compounds read low 0.997 | locus YLR357W, strain rsc2, active compounds read low 1.01 | locus YLR370C, strain arc18, active compounds read low 0.989 | locus YLR371W, strain rom2, active compounds read low 1.05 | locus YLR384C, strain iki3, active compounds read low 0.988 | locus YML016C, strain PPZ1, active compounds read low 0.973 | locus YML032C, strain rad52, active compounds read low 0.973 | locus YML120C, strain ndi1, active compounds read low 0.985 | locus YML124C, strain tub3, active compounds read low 1 | locus YMR058W, strain fet3, active compounds read low 0.956 | locus YMR078C, strain ctf18, active compounds read low 1 | locus YMR125W, strain sto1, active compounds read low 1.01 | locus YMR205C, strain PFK2, active compounds read low 0.937 | locus YMR223W, strain ubp8, active compounds read low 0.941 | locus YMR231W, strain pep5, active compounds read low 0.998 | locus YMR307W, strain GAS1, active compounds read low 0.797 | locus YNL067W, strain RPL9B, active compounds read low 0.924 | locus YNL128W, strain TEP1, active compounds read low 0.994 | locus YNL153C, strain GIM3, active compounds read low 0.966 | locus YNL183C, strain NPR1, active compounds read low 0.951 | locus YNL209W, strain ssb2, active compounds read low 1 | locus YNL233W, strain BNI4, active compounds read low 0.887 | locus YNL248C, strain rpa49, active compounds read low 0.939 | locus YNL250W, strain rad50, active compounds read low 0.952 | locus YNL271C, strain bni1, active compounds read low 0.979 | locus YNL298W, strain CLA4, active compounds read low 0.977 | locus YNL322C, strain KRE1 (second series), active compounds read low 0.996 | locus YNR049C, strain mso1, active compounds read low 0.998 | locus YNR052C, strain pop2, active compounds read low 0.952 | locus YOL012C, strain htz1 1.19 | locus YOL147C, strain pex11, active compounds read low 0.996 | locus YOR001W, strain rrp6, active compounds read low 0.996 | locus YOR061W, strain CKA2, active compounds read low 0.933 | locus YOR069W, strain VPS5, active compounds read low 0.98 | locus YOR070C, strain gyp1, active compounds read low 0.976 | locus YOR080W, strain dia2, active compounds read low 1.02 | locus YOR083W, strain WHI5, active compounds read low 0.991 | locus YOR106W, strain vam3, active compounds read low 0.889 | locus YOR136W, strain idh2, active compounds read low 0.962 | locus YOR144C, strain elg1, active compounds read low 1 | locus YOR184W, strain ser1, active compounds read low 0.952 | locus YOR231W, strain MKK1, active compounds read low 0.995 | locus YOR265W, strain rbl2, active compounds read low 1.01 | locus YOR290C, strain snf2, active compounds read low 0.929 | locus YOR316C, strain cot1, active compounds read low 1 | locus YPL051W, strain arl3, active compounds read low 0.995 | locus YPL078C, strain atp4, active compounds read low 0.957 | locus YPL106C, strain sse1, active compounds read low 1.12 | locus YPL240C, strain hsp82, active compounds read low 1.01 | locus YPL256C, strain CLN2, active compounds read low 1.02 | locus YPR119W, strain clb2, active compounds read low 1.02 | locus YPR141C, strain kar3, active compounds read low 1.01 | locus YPR167C, strain met16, active compounds read low 0.956 | strain wtn01, active compounds read low 0.969
